This is an account of results in PubChem BioAssay (NCI).

SMILES strings stand for the structures. Compounds without any hit were thinned out: in the full panel of roughly 83,000, 20% have a hit.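 Assay: single dose, 48 h. Readout: percent growth (0 = no net growth; negative = cell death). Active: <10.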 Unmarked numbers belong to inactive results. Active and inactive are the calls of the source.

For the first assay, the system named is HT29 colon. Briefly: NCI-60 one-dose screen, 48 h (100 = growth as untreated, 0 = no growth, -100 = all killed). The note with it: 10 µM unless noted.
Consider `O=C(CCCCC(=O)N/N=C\c1ccccc1O)N/N=C\c1ccccc1O`, for which the growth was 69.1%.
Still for that read-out and setting: as for `COc1cc(-c2nc(C(=O)NCC(=O)NO)nn2-c2ccc(Cl)cc2)cc(OC)c1OC`, the figure is 96.4%.
Still for that read-out and setting: with `O=c1ccccc(-c2ccc(Br)cc2)c1O` the figure was 21.9%; with `Cc1cc2nc(NC(=O)CN3CCN(CCN4C(=O)c5cccc6cccc(c56)C4=O)CC3)sc2cc1C`, 51.8%; with `COc1cc(C(=O)/C=C/c2cccnc2Nc2ccc(Cl)cc2)cc(OC)c1OC`, -55.1% (active).
Same read-out and setting: as for `COc1ccc(-c2nnc(SCC(=O)c3ccc(Cl)cc3)o2)cc1`, the figure is 96%; as for `COc1cc(/C=C/C(=O)Nc2cccnc2Nc2ccc(F)cc2)cc(OC)c1OC`, 91.2%.
Turning to `O=C1/C(=C/c2ccccc2O)N=C2SCCCN12`, the growth was 103%.
On the same count and under the same terms, with `CC(C)(CCCN=C(N)Nc1ccc(Cl)cc1)c1ccc(F)cc1` the figure was 12.7%; with `CCCCC[C@H]1C/C=C2/C(=O)C=C[C@@H]2C/C=C\CCCC(=O)O1`, -69.1% (active).
On the same count and under the same terms, with `COc1ccc2c(c1)C(=O)/C(=C/c1ccccn1)CC2` the figure was 43.3%.
On the same count and under the same terms, as for `C=C1C(=O)O[C@H]2[C@H]1CC/C(COC(=O)NCCc1ccc(OC)c(OC)c1)=C\CC[C@@]1(C)O[C@@H]21`, the figure is 32.8%.
`COc1cc(-c2nn(-c3ccc(Br)cc3)cc2C(=O)O)ccc1O`: the growth is 101%.
Same read-out and setting: as for `CCCCCC(=O)Oc1ccc(/C(=C(\C)c2ccc(OC)cc2)c2ccc(OCCN3CCCCC3)cc2)cc1`, the figure is 8.71% (active); as for `COC(=O)[C@@H]1CCCN1C(=O)[C@@H]1CCCN1C(=O)[C@H](Cc1ccccc1)NC(=S)Nc1cc(C(F)(F)F)cc(C(F)(F)F)c1`, 74.7%; as for `CCOc1ccc(C(C)=O)cc1NC(=O)c1cccc(-c2nnn(CC)n2)c1`, 7.72% (active).
As for `O=[N+]([O-])c1ccccc1/C=N\NC(=S)N/N=C/c1ccccc1[N+](=O)[O-]`, the growth is 21.5%.
Consider `O=[N+]([O-])c1ccc2c(c1)Cc1cc(F)ccc1-2`, for which the growth was 95.6%.
On the same count and under the same terms, with `CC(=O)OC[C@H]1O[C@H](OC(C)=O)[C@H](NC(=O)/C=C/CCl)[C@@H](OC(C)=O)[C@@H]1OC(C)=O` the figure was 54.3%; with `CCC#CC[C@H](O)C/C=C1/C(=O)C=C[C@@H]1C/C=C\CCCC(=O)OC`, -80.2% (active).
Still for that read-out and setting: with `CC/C=C\C[C@H](O)C/C=C1/C(=O)C=C[C@@]1(C)C/C=C\CCCC(=O)OC` the figure was 110%; with `CC[N+](CC)=c1sc2c(s1)C(c1ccc(Cl)cc1)Oc1ccc(Cl)cc1-2` (stereo not drawn), 0.814% (active).
Regarding `COc1cccc(-c2nc(SCC(=O)Nc3ccc(C(=O)/C=C/c4ccc(OC)c(OC)c4)cc3)[nH]c(=O)c2C#N)c1`, the growth was 102%.
The same measure, in the same setting: as for `COc1ccc(CN2c3ccccc3Oc3ccccc32)cc1O`, the figure is 72.7%; as for `C=C1C(=O)O[C@H]2[C@H]1CC/C(C=Nc1ccc(C(F)(F)F)cc1N)=C\CC[C@@]1(C)O[C@@H]21`, 1.96% (active).
Turning to `COc1ccc2c(c1)C(=O)/C(=C/c1cccnc1)CC2`, the growth was 92.5%.
The same measure, in the same setting: with `Clc1ccc2c(NCCCCNc3nc(N4CCOCC4)nc4ccccc34)ccnc2c1` the figure was -26.4% (active).
Still for that read-out and setting: as for `COc1ccccc1Nc1nc(-c2cc3cccc(C(F)(F)F)c3oc2=O)cs1`, the figure is 3.1% (active).
Turning to `CCc1c(Nc2ccccc2C)nc(N)[nH]c1=O`, the growth is 110%.
The same measure, in the same setting: as for `O=c1oc2c(C(F)(F)F)cccc2cc1-c1csc(Nc2ccc(OCCF)cc2)n1`, the figure is -11.5% (active).
Same read-out and setting: as for `COc1ccc(CN2c3ccccc3Sc3ccccc32)c(C(F)(F)F)c1`, the figure is 2.45% (active).
Still for that read-out and setting: with `COc1cc2c(cc1O)CC[C@@H]1[C@@H]2CC[C@]2(C)[C@@H](OCCN(C)C)CC[C@@H]12` the figure was 3.38% (active); with `CCNc1ncnc2c1cnn2C1CCCO1` (stereo not drawn), 119%.
Regarding `NC(=NCCCC1(c2ccccc2)CCCC1)Nc1ccc(Cl)cc1`, the growth was -15.4% (active).
Same read-out and setting: with `CCOc1ccc(-n2nc(C(=O)Nc3cc(OC)c(OC)c(OC)c3)nc2-c2cc(OC)c(OC)c(OC)c2)cc1` the figure was 84.6%; with `COc1ccc(CN2c3ccccc3Sc3ccccc32)cc1O`, 8.73% (active).
Same read-out and setting: with `NCCNc1nc(Nc2ccc(-c3nc4ccccc4[nH]3)cc2)c2cn[nH]c2n1` the figure was 62.7%.
Same read-out and setting: as for `COc1cccc2c1C(=O)c1c(O)c3c(c(O)c1C2=O)C[C@](O)(C(=O)CO)C[C@H]3O[C@@H]1C[C@@H](NC(=O)CCCCCN(C)C2(c3ccc(F)cc3)CC3CCC2C3)[C@H](O)[C@@H](C)O1` (stereo partly drawn), the figure is -55.5% (active).
Regarding `CC(O)CN(CC(C)O)c1ccc2c(c1)Cc1cc([N+](=O)[O-])ccc1-2` (stereo not drawn), the growth is 103%.

Another assay deals with SNB-75 CNS. The description is as above. Particulars: 10 µM unless noted.
For `O=C(CCCCC(=O)N/N=C\c1ccccc1O)N/N=C\c1ccccc1O`, the growth is 69.6%.
The same measure, in the same setting: with `COc1cc(-c2nc(C(=O)NCC(=O)NO)nn2-c2ccc(Cl)cc2)cc(OC)c1OC` the figure was 87.7%.
Still for that read-out and setting: as for `O=c1ccccc(-c2ccc(Br)cc2)c1O`, the figure is 31.4%; as for `Cc1cc2nc(NC(=O)CN3CCN(CCN4C(=O)c5cccc6cccc(c56)C4=O)CC3)sc2cc1C`, 77.8%.
The same measure, in the same setting: as for `COc1cc(C(=O)/C=C/c2cccnc2Nc2ccc(Cl)cc2)cc(OC)c1OC`, the figure is -74.7% (active).
As for `COc1ccc(-c2nnc(SCC(=O)c3ccc(Cl)cc3)o2)cc1`, the growth is 88.8%.
On the same count and under the same terms, as for `COc1cc(/C=C/C(=O)Nc2cccnc2Nc2ccc(F)cc2)cc(OC)c1OC`, the figure is 97%; as for `O=C1/C(=C/c2ccccc2O)N=C2SCCCN12`, 70.6%; as for `CC(C)(CCCN=C(N)Nc1ccc(Cl)cc1)c1ccc(F)cc1`, 60.7%.
On the same count and under the same terms, as for `CCCCC[C@H]1C/C=C2/C(=O)C=C[C@@H]2C/C=C\CCCC(=O)O1`, the figure is -33.6% (active).
The same measure, in the same setting: as for `COc1ccc2c(c1)C(=O)/C(=C/c1ccccn1)CC2`, the figure is 75.8%; as for `C=C1C(=O)O[C@H]2[C@H]1CC/C(COC(=O)NCCc1ccc(OC)c(OC)c1)=C\CC[C@@]1(C)O[C@@H]21`, 61.2%; as for `COc1cc(-c2nn(-c3ccc(Br)cc3)cc2C(=O)O)ccc1O`, 92.2%.
With `CCCCCC(=O)Oc1ccc(/C(=C(\C)c2ccc(OC)cc2)c2ccc(OCCN3CCCCC3)cc2)cc1`, the growth was 64%.
On the same count and under the same terms, with `COC(=O)[C@@H]1CCCN1C(=O)[C@@H]1CCCN1C(=O)[C@H](Cc1ccccc1)NC(=S)Nc1cc(C(F)(F)F)cc(C(F)(F)F)c1` the figure was 73.8%; with `CCOc1ccc(C(C)=O)cc1NC(=O)c1cccc(-c2nnn(CC)n2)c1`, 6.99% (active); with `O=[N+]([O-])c1ccccc1/C=N\NC(=S)N/N=C/c1ccccc1[N+](=O)[O-]`, 72.4%.
With `O=[N+]([O-])c1ccc2c(c1)Cc1cc(F)ccc1-2`, the growth is 92.1%.
Still for that read-out and setting: as for `CC(=O)OC[C@H]1O[C@H](OC(C)=O)[C@H](NC(=O)/C=C/CCl)[C@@H](OC(C)=O)[C@@H]1OC(C)=O`, the figure is 71.3%; as for `CCC#CC[C@H](O)C/C=C1/C(=O)C=C[C@@H]1C/C=C\CCCC(=O)OC`, 43.5%; as for `CC/C=C\C[C@H](O)C/C=C1/C(=O)C=C[C@@]1(C)C/C=C\CCCC(=O)OC`, 99.1%.
As for `CC[N+](CC)=c1sc2c(s1)C(c1ccc(Cl)cc1)Oc1ccc(Cl)cc1-2` (stereo not drawn), the growth was 4.43% (active).
Same read-out and setting: as for `COc1cccc(-c2nc(SCC(=O)Nc3ccc(C(=O)/C=C/c4ccc(OC)c(OC)c4)cc3)[nH]c(=O)c2C#N)c1`, the figure is 71.8%; as for `COc1ccc(CN2c3ccccc3Oc3ccccc32)cc1O`, 27.4%.
Regarding `C=C1C(=O)O[C@H]2[C@H]1CC/C(C=Nc1ccc(C(F)(F)F)cc1N)=C\CC[C@@]1(C)O[C@@H]21`, the growth is 41.1%.
In the case of `COc1ccc2c(c1)C(=O)/C(=C/c1cccnc1)CC2`, the growth was 91.6%.
Still for that read-out and setting: with `Clc1ccc2c(NCCCCNc3nc(N4CCOCC4)nc4ccccc34)ccnc2c1` the figure was 79%; with `COc1ccccc1Nc1nc(-c2cc3cccc(C(F)(F)F)c3oc2=O)cs1`, 15%; with `CCc1c(Nc2ccccc2C)nc(N)[nH]c1=O`, 92.9%.
With `O=c1oc2c(C(F)(F)F)cccc2cc1-c1csc(Nc2ccc(OCCF)cc2)n1`, the growth is 19.3%.
Same read-out and setting: with `COc1ccc(CN2c3ccccc3Sc3ccccc32)c(C(F)(F)F)c1` the figure was 7.8% (active); with `COc1cc2c(cc1O)CC[C@@H]1[C@@H]2CC[C@]2(C)[C@@H](OCCN(C)C)CC[C@@H]12`, 17.8%; with `CCNc1ncnc2c1cnn2C1CCCO1` (stereo not drawn), 89.4%.
On the same count and under the same terms, as for `NC(=NCCCC1(c2ccccc2)CCCC1)Nc1ccc(Cl)cc1`, the figure is 41.1%; as for `CCOc1ccc(-n2nc(C(=O)Nc3cc(OC)c(OC)c(OC)c3)nc2-c2cc(OC)c(OC)c(OC)c2)cc1`, 65.6%.
Same read-out and setting: as for `COc1ccc(CN2c3ccccc3Sc3ccccc32)cc1O`, the figure is 26.6%.
As for `NCCNc1nc(Nc2ccc(-c3nc4ccccc4[nH]3)cc2)c2cn[nH]c2n1`, the growth was 71.7%.
Still for that read-out and setting: with `COc1cccc2c1C(=O)c1c(O)c3c(c(O)c1C2=O)C[C@](O)(C(=O)CO)C[C@H]3O[C@@H]1C[C@@H](NC(=O)CCCCCN(C)C2(c3ccc(F)cc3)CC3CCC2C3)[C@H](O)[C@@H](C)O1` (stereo partly drawn) the figure was 41.3%.
The same measure, in the same setting: as for `CC(O)CN(CC(C)O)c1ccc2c(c1)Cc1cc([N+](=O)[O-])ccc1-2` (stereo not drawn), the figure is 87.5%.
